Inhibition data for 97 compounds are collected here from PubChem BioAssay AID1626 (SRMLSC, 2009).

“And” between values parts separate entries of the source, which are not always exact repeats. Equal entries are not always repeated. Out of some 220,000 compounds screened, about 2,000 (0.91%) were called active. Not shown: some 2% with an inconclusive outcome. Not all results are given here. Potency and affinity values are given separately. Unmarked numbers belong to inactive results. No stated cut-off is given here; in the data, inconclusive means inhibition above about 80% without an active follow-up result; inactive means below that; test concentration not stated here.

The assay in a line: M. tuberculosis H37Rv growth inhibitors, H37Rv strain (AID 1626).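 Further: bacteria incubated seven days before Alamar blue readout; 0% = bacteria only wells and 100% = bacteria with antibiotic wells.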 The note with it: active compounds read high, concentration not given here.
The inhibition is the change of the read-out against control, counted positive when it falls. As for `c1ccc(Nc2nc(-c3ccncc3)cs2)cc1`, the inhibition is 5.87%.

For `O=C(Nc1nccs1)C12CC3CC(C1)CC(C(=O)Nc1nccs1)(C3)C2`, the inhibition was 1.25%.

On to `O=C(CCS(=O)(=O)c1ccccc1)Nc1nc(-c2ccccn2)cs1`, for which the inhibition was 73.5%.

On to `O=C(CN1C(=O)CCC1=O)Nc1nc(-c2ccccn2)cs1`, for which the inhibition is 2.51%.

As for `O=C(Nc1nc(-c2nc3ccccc3s2)cs1)C1CC1`, the inhibition was 7.59%.

Regarding `O=C(CCSc1ccccc1)Nc1nccs1`, the inhibition was 3.44%.

Consider `O=C(Nc1ccccn1)C12CC3CC(C1)CC(C(=O)Nc1ccccn1)(C3)C2`, for which the inhibition was -2.92%.

With `c1ccc(-c2csc(Nc3cccnc3)n2)nc1`, the inhibition was 10.1%.

As for `O=c1[nH]c(N2CCOCC2)nc2ncn(Cc3ccccc3)c12`, the inhibition is -3.03%.

In the case of `COc1ccc(NS(=O)(=O)c2ccc(Cl)c(C(=O)O)c2)cc1S(=O)(=O)N1CCCCC1`, the inhibition is -7.19%.

Regarding `O=c1[nH]c(N2CCc3ccccc3C2)nc2c1CCC2`, the inhibition is -0.21%.

As to `CCOC(=O)N1CCN(c2ccc([N+](=O)[O-])cc2F)CC1C` (configuration not stated), the inhibition is 9.74%.

As for `CCCCn1c(CNC(C)=O)nc2ccccc21`, the inhibition was 1.64%.

Turning to `COC(=O)c1[nH]c2cc(C)ccc2c1NC(=O)CN1CCN(c2ccccc2OC)CC1`, the inhibition is 45%.

For the compound `CCC(C)NC(=S)Nc1ccc(F)cc1` (configuration not stated), the inhibition was 0.18%.

Consider `Cc1csc(NC(=O)C(NC(=O)c2ccccc2F)C(C)C)n1` (configuration not stated), for which the inhibition was 5.45%.

Turning to `CCc1nnc(NC(=O)C(NC(=O)c2ccccc2Cl)C(C)C)s1` (configuration not stated), the inhibition was 3.06%.

Regarding `CCOC(=O)c1sc(=NC(=O)/C=C/c2ccccc2)n(C)c1C`, the inhibition is -0.27%.

For the compound `COc1ccc(/C(N)=N/OC(=O)c2ccc3c(c2)OCO3)cc1`, the inhibition was 3.21%.

For the compound `O=[N+]([O-])c1cccc(Cl)c1CSc1ccccn1`, the inhibition is 0.94%.

For `O=C(CCCn1cnc([N+](=O)[O-])n1)Nc1cccc(Cl)c1Cl`, the inhibition was 1.24%.

For the compound `O=[N+]([O-])c1ncn(Cc2ccccc2Cl)n1`, the inhibition was 3.07%.

For `O=C(COC(=O)/C=C/c1ccccc1)Nc1cc(C(F)(F)F)ccc1N1CCOCC1`, the inhibition is -0.9%.

Take `CC(C)N(Cc1cn(C)nc1-c1cccc(Cl)c1)Cc1nccn1C`: the inhibition is 7.78%.

For the compound `CN1CCC(=NNC(=O)COc2ccc(Cl)cc2)CC1`, the inhibition was 2.45%.

Consider `COc1ccccc1OCC(=O)NNc1c2ccccc2nc2ccccc12`, for which the inhibition is -2.19%.

With `Nc1ccc2oc3ccc(N)cc3c(=O)c2c1`, the inhibition is 3.5%.

On to `O=[N+]([O-])c1ccc2c(c1)oc1ccccc12`, for which the inhibition was -1.07%.

Take `Cc1cc(NC(=O)c2ccc3c(c2)C(=O)N(CC(C)C)C3=O)no1`: the inhibition was 1.19%.

Turning to `COc1ccc(-c2noc(CSc3nnc(CCc4ccccc4)n3-c3ccccc3)n2)cc1OC`, the inhibition was 6.96%.

Turning to `Fc1cccc(COc2ccccc2CNc2ccccc2)c1`, the inhibition is 15.2%.

For `CCOc1ccccc1CNc1ccc(O)cc1`, the inhibition is -6.88%.

Take `COc1ccc(-n2nnnc2SCC(=O)Nc2nc3c(s2)CCCC3)cc1`: the inhibition was -4.11%.

Turning to `COc1ccc(C(=O)NCCN2C(=O)S/C(=C\c3cccnc3)C2=O)c(OC)c1OC`, the inhibition was 8.22%.

On to `Cc1n[nH]c(C)c1CCCCOc1ccccc1`, for which the inhibition is -2.76%.

Consider `Cc1ccccc1OCCCc1c(C)n[nH]c1C`, for which the inhibition is 33%.

For `Cc1cccc(OCCCc2c(C)n[nH]c2C)c1`, the inhibition is 1.52%.

`Cc1cccc(C)c1OCCCCc1c(C)n[nH]c1C`: the inhibition was 78.5%.

With `Cc1n[nH]c(C)c1CCCOc1ccccc1`, the inhibition is -17.6%.

Consider `Cc1n[nH]c(C)c1CCOc1ccc(C(C)C)cc1`, for which the inhibition was -3.37%.

`Cc1nc(NC(=O)COC(=O)c2ccc(S(=O)(=O)N3CCc4ccccc4C3)cc2)c(Cl)cc1Cl`: the inhibition is -3.47%.

For `COc1cc(NC(=S)N2CCC(C(O)(c3ccccc3)c3ccccc3)CC2)cc(OC)c1`, the inhibition was 4.64%.

`COc1ccccc1C(=O)NNC(=O)c1nn(Cc2ccccc2)c(=O)c2ccccc12`: the inhibition is 2.78%.

Turning to `Cc1[nH][nH]c(=O)c1N=Nc1ccc(Cl)cc1`, the inhibition was -0.49%.

In the case of `O=c1cc(CSCc2ccc(Cl)cc2)[nH]c(=O)[nH]1`, the inhibition was 7.09%.

As to `COc1cc2c(cc1NC(=O)CSc1ccccc1)oc1ccccc12`, the inhibition is 83%.

Turning to `COc1cc2c(cc1NC(=O)CSc1nc3ccc(C)cc3[nH]1)oc1ccccc12`, the inhibition is 51.1%.

As for `COc1ccc(-c2cc(C(F)(F)F)n3nc(C(=O)Nc4c(C)n(C)n(-c5ccccc5)c4=O)cc3n2)cc1`, the inhibition was 8.28%.

For `CCNc1nc(Cl)nc(NNC(=O)C(C)Oc2ccccc2)n1` (configuration not stated), the inhibition was 0.39%.

As to `CCN(c1ccc(NC(=O)CN2C(=O)NC3(CCOc4ccccc43)C2=O)cc1)C(C)C` (configuration not stated), the inhibition was -1.8%.

For `N#CCSc1nnc(N)s1`, the inhibition is 8.52%.

Turning to `Nc1c2c(nc3ccccc13)CCC2`, the inhibition was 3.36%.

On to `Nc1c2c(nc3ccn(-c4ccccc4)c(=O)c13)CCCCC2`, for which the inhibition is 11.1%.

`Cc1ccc(CNC(=O)C2CC(c3ccccc3F)=NO2)cc1` (configuration not stated): the inhibition is 0.74%.

`CCOC(=O)CN(C#N)c1nc(C)cc(C)n1`: the inhibition was -5.87%.

As for `COC(=O)CN(C#N)c1nc(N(C)C)nc(N(C)C)n1`, the inhibition was -2.49%.

As for `CCCCCCN1CCN(c2ccccc2Cl)CC1`, the inhibition is 4.25%.

For `O=C(Nc1ccc(F)cc1F)Nc1ccccc1C(=O)NCCN1CCNC1=O`, the inhibition was -7.32%.

As to `CCOC(=O)c1nc2sc3c(c2c(=O)[nH]1)CCCC3`, the inhibition was 6.3% and 4.22%.

For the compound `CC(C)CCOCc1nc2sc3c(c2c(=O)[nH]1)CCC(C)C3` (configuration not stated), the inhibition is 5.08%.

`CCOC(=O)N1CCC(NC(=O)CS(=O)Cc2nc(-c3ccc(OC)c(OC)c3)oc2C)CC1` (configuration not stated): the inhibition is 1.72%.

`Cc1ccc(/C=N/Nc2cc(C)nc(NCc3ccccc3)n2)cc1`: the inhibition was -1.4%.

In the case of `COc1ccc(Nc2cc(C)nc(NCc3ccccc3)n2)cc1`, the inhibition was 20.5%.

`Cc1cc(N/N=C/c2ccccc2)nc(NCc2ccccc2)n1`: the inhibition was 7.85%.

With `Cc1cc(OC2CCCCC2)nc(NCc2ccccc2)n1`, the inhibition is 6.25%.

With `CCCCNc1cc(C)nc(NCc2ccccc2)n1`, the inhibition was 8.03%.

With `Cc1cc(N2CCCCC2)nc(NCc2ccccc2)n1`, the inhibition was 11.8%.

As to `COc1ccc(NC(=O)CCCCn2c(=O)[nH]c3ccccc3c2=O)cc1`, the inhibition was -8.84%.

For the compound `CCc1cc(C(=O)N2CCc3c([nH]c4ccccc34)C2c2ccc(OC)cc2F)no1` (configuration not stated), the inhibition was 1.56%.

Take `CC(=O)OC1c2ccccc2C(=O)N1Cc1ccccc1` (configuration not stated): the inhibition was -4.69%.

As for `Fc1cccc(CSc2ncnc3c2oc2ccccc23)c1`, the inhibition was 5.28%.

With `Fc1ccc(CSc2ncnc3c2oc2ccccc23)cc1`, the inhibition is 15.6%.

Turning to `Cc1nc(SCC(=O)Nc2ccc(F)cc2)c2oc3ccccc3c2n1`, the inhibition is -5.02%.

As for `Cc1nc(SCCO)c2oc3ccccc3c2n1`, the inhibition is 10.1%.

`CCc1nc2c(c(=O)c3ccccc3n2C)c(=O)n1CCc1ccc(OC)cc1`: the inhibition was 19.9%.

Consider `O=C(NCc1nc(-c2ccc(C(F)(F)F)cc2)no1)Nc1ccc(OC(F)(F)F)cc1`, for which the inhibition is -5.05%.

Consider `O=C(NCc1nc(-c2ccc(C(F)(F)F)cc2)no1)Nc1ccc(F)cc1F`, for which the inhibition is 8.4%.

Consider `COc1ccc(N(C(=O)CNC(=O)c2cccs2)C(C(=O)NCC2CCCO2)c2ccccc2)cc1OC` (configuration not stated), for which the inhibition is -7.89%.

For the compound `O=C(c1ccc(F)cc1)N1CCN(c2ccc([N+](=O)[O-])cc2-n2cccc2)CC1`, the inhibition was 20.4%.

As to `Cc1ccc(C(=O)N2CCN(c3ccc([N+](=O)[O-])cc3-n3cccc3)CC2)cc1`, the inhibition is 33.7%.

With `COCC(C)NC(=S)NC(=O)c1cc(S(=O)(=O)N2CCOCC2)ccc1C` (configuration not stated), the inhibition was 4.56%.

Turning to `COc1cccc(NC(C(=O)Nc2cccc(C(C)=O)c2)c2ccccc2)c1` (configuration not stated), the inhibition was 6.16%.

With `Cc1cc(C)c2nc(Nc3nc(-c4ccccc4)cc(=O)[nH]3)nc(C)c2c1`, the inhibition was 2.35%.

As to `Cc1c(-n2cc(C(=O)O)c(=O)c3cc(F)c(N4CCCC(O)C4)c(F)c32)c(=O)n(-c2ccccc2)n1C` (configuration not stated), the inhibition was -0.64%.

Take `CCOC(=O)c1cn(C2CC2)c2c(F)c(F)c(F)cc2c1=O`: the inhibition was -2.19%.

In the case of `O=C(O)c1cn(C2CCCCC2)c2ccccc2c1=O`, the inhibition is -2.4%.

As for `CCn1cc(C(=O)O)c(=O)c2cc(F)c(N3CCN(C(=S)NC(=O)c4ccc(F)cc4)CC3)cc21`, the inhibition is 15.9%.

For the compound `Cc1cccc(-c2cc(=O)c(C(=O)O)cn2-c2ccc(F)cc2F)c1`, the inhibition is -8.14%.

Regarding `CC1CCc2cc(F)cc3c(=O)c(C(=O)O)cn1c23` (configuration not stated), the inhibition was 14.4%.

On to `CC1CCCCC1NC(=O)COC(=O)CNC(=O)c1cccc(F)c1` (configuration not stated), for which the inhibition is -0.59%.

Consider `CP(=O)(O)CN1CCCCC1`, for which the inhibition is -1.04%.

Take `NS(=O)(=O)c1ccc(CCNC(=O)CSc2nc3ccccc3c(=O)n2CCN2CCOCC2)cc1`: the inhibition is -2.17%.

On to `O=C(O)c1ccccc1C(=O)NCCc1c(C(=O)O)[nH]c2ccc(F)cc12`, for which the inhibition was -5.11%.

With `Cc1ccc(NC(=S)NCCc2ccc(F)cc2)c(C)c1`, the inhibition was 6.97%.

Consider `O=C(N/N=C/c1ccccc1F)NC1CCCCC1`, for which the inhibition is 6.4%.

Consider `CNC(=S)NNC(=O)c1noc(C)c1C(=O)N1CCN(C(c2ccccc2)c2ccccc2)CC1`, for which the inhibition is 4.63%.

As for `O=C(NNC(=O)c1ccc(F)cc1F)c1ccc2c(c1)OCO2`, the inhibition is -6.81%.
